Screens (PubChem BioAssay)
Efflux pump mplx = inhibitors of Candida efflux pumps in yeast, primary screen, S. cerevisiae, Nile Red, multiplex. hit rate 0.44% among 330,000. inhibition, % at 10 µM. S. cerevisiae Candida pump triplex;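 active = plate passing quality check with inhibition over a set limit, or well fluorescence over plate mean plus 4 SD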;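 note: Nile Red retained in pooled yeast measured as flow cytometry median fluorescence; 0% = buffer negative control and 100% = Enniatin B positive control; higher means more Nile Red kept so more efflux inhibition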
ATG4B inh = ATG4B protease inhibitors, primary screen, biochemical, fluorescence, uHTS; Cysteine protease ATG4B (Homo sapiens), Q9Y4P1; ATG4B cleavage of LC3-PLA2, NBD-HPC fluorescence, 1 h; inhibition, % at 8.33 µM; hit rate 0.51% among 340,000; AID 504462, 2011; in the data active = inhibition above about 40%
Target sequence (Q9Y4P1 whole entry, looked up): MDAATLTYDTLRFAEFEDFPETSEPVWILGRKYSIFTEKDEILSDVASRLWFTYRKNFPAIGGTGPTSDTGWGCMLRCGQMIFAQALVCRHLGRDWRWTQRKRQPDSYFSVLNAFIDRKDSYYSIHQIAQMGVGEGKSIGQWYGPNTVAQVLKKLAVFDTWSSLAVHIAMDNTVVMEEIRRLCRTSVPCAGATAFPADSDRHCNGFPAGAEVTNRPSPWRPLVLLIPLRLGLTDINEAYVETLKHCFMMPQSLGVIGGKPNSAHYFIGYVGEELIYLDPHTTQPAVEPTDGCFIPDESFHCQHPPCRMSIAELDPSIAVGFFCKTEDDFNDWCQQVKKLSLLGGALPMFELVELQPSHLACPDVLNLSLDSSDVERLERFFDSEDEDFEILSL
CR mimetic SO = reduction of superoxide in aged yeast, primary screen, HTS | S. cerevisiae aged cells, superoxide DHE fluorescence; active compounds read low | superoxide response (% of plate mean), % at 10 µM | hit rate 0.18% among 330,000;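 active = superoxide response under a set limit, about three screen SD below normal, cut at about 65% in these data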;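 note: yeast aged for seven days with compound at 30 °C before DHE staining; 100% = average MFI of all compound-treated wells on the plate with controls excluded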
GRK2 aptamer HTS = compounds blocking aptamer binding on GRK2 – biochemical, human GRK2, bead flow cytometry, HTS, primary screen; Beta-adrenergic receptor kinase 1 (Homo sapiens), P25098; FAM-aptamer displacement from GRK2; inhibition of aptamer binding, % at 10 µM; hit rate 0.59% among 330,000;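 active = inhibition of aptamer binding above 40%, roughly 3 SD of noise, on plates passing a quality check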;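 note: median bead fluorescence of bound FAM aptamer so fluorescent compounds give negative values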
GRK2 inh confirm = GRK2 aptamer-displacing inhibitors, retest, confirmation, biochemical, cherry pick 1, bead flow cytometry | aptamer displacement, % at 10 µM | hit rate 4% among 2,000 | bead-bound GRK2, FAM-aptamer displacement | shares compounds with GRK2 aptamer HTS;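 active = aptamer displacement above 40%, near three times the noise of non-fluorescent compounds, on plates passing quality checks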;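 note: negative values mostly reflect intrinsic compound fluorescence rather than true enhancement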
Aptamer quench = quenches fluorescent RNA aptamer, GRK2 hit artifact; Fluorescent RNA aptamer beads, quenching, flow cytometry; active compounds read high; 110 tested, under 10 active; fluorescence change (kMESF span), kMESF (no concentration beside the values); shares compounds with GRK2 aptamer HTS;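 active = compounds whose bead fluorescence drops by more than 37 kMESF across the dose range, marking them as dye quenchers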
Aptamer quench SP = aptamer fluorescence quenching in GRK2 counter-screen; fluorescence response (% of DMSO), % at 10 µM; 2,000 tested, under 10 active; shares compounds with GRK2 aptamer HTS; Carboxyfluorescein RNA aptamer on beads, flow cytometry quenching; active compounds read low;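 active = compounds that quench the bead-bound fluorescent RNA probe, cutting fluorescence to under half of the solvent control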;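 note: counterscreen run without GRK2 so only probe quenching by compound is measured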
GRK2 CP2 = GRK2 aptamer-displacing inhibitors, hit retest, confirmation, biochemical, cherry pick 2, bead flow cytometry; shares compounds with GRK2 aptamer HTS; bead-bound GRK2, FAM-aptamer displacement; 360 tested, under 10 active; inhibition of aptamer binding, % at 10 µM;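 active = inhibition of aptamer binding above 40%, about triple the noise seen with nonglowing compounds, on plates passing quality control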;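 note: negative values mostly come from compounds that fluoresce themselves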
FAM quench CP2 = quenches fluorescent RNA aptamer, GRK2 hit artifact | shares compounds with GRK2 aptamer HTS | fluorescence response vs DMSO, % at 10 µM | 360 tested, under 10 active | carboxyfluorescein RNA aptamer beads, flow cytometry quenching; active compounds read low;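 active = response vs DMSO under 50%, meaning signal dropped by over half, treated as fluorescence quencher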;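 note: labelled aptamer on streptavidin beads without GRK2 as a quench counter-screen; 100% = bead fluorescence of DMSO wells and lower means quenching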
* = called active by the depositor; / = not tested or not shown. Hits are enriched below; roughly 1.6% of the tested compounds scored in any of these assays.

SMILES | Efflux pump mplx | ATG4B inh | CR mimetic SO | GRK2 aptamer HTS | GRK2 inh confirm | Aptamer quench SP | others
Cc1cc(C(=O)NC2CCCc3c2cnn3-c2ccc(C(C)(C)C)cc2)nn1C (configuration not stated) | 0 | 3 | 97 | 2 | / | /
Cc1ccc(N2C(=O)[C@@H]3[C@H](C2=O)C2c4ccccc4C=NN2[C@@H]3C(=O)c2ccc(Cl)cc2)cc1 (some centres not stated) | 0 | -6 | 85 | 5 | / | /
C=CCOc1ccc(C(c2c(C(=O)O)[nH]c3ccccc23)c2c(C(=O)O)[nH]c3ccccc23)cc1 | 0 | 26 | 115 | 79* | 1 | 117
CC(=O)Nc1ccc(S(=O)(=O)N[C@@H](C)C(=O)OCC(=O)NC2CCCC2)cc1 | 0 | -40 | 103 | 0 | / | /
CC(C)(CS(=O)(=O)[O-])NC(=O)CC[N+](C)(C)CCO | 0 | -10 | 108 | 99* | 96* | 94 | Aptamer quench=-2.8
O=C(COc1ccc(Cl)cc1)Nc1cccc(-c2ccc(N3CCOCC3)nn2)c1 | 0 | -8 | 98 | 0 | 4 | 100
O=C(O)c1ccc(Oc2ccc([N+](=O)[O-])cc2)c([N+](=O)[O-])c1 | / | 2 | / | / | / | /
CCOC(=O)C(C)Sc1nc2c(c(=O)[nH]c(=O)n2C)n1C/C=C(/C)Cl (configuration not stated) | 0 | -5 | 98 | 58* | 58* | 97 | Aptamer quench=-0.8
Cc1ccc(C)c(S(=O)(=O)NCc2ccc(C(=O)N3CCCCC3C)cc2)c1 (configuration not stated) | 0 | -5 | 98 | 52* | 2 | 93
COc1ccc(NC(=O)CNC(=O)c2nn(-c3ccc(OC)cc3OC)c(=O)c3ccccc23)c(OC)c1 | 1 | -1 | 104 | 0 | / | /
Cc1ccc(S(=O)(=O)NNC(=O)c2snnc2C)cc1 | 0 | -7 | 105 | 0 | / | /
CSc1nc(O)cc(=O)n1-c1ccc(F)cc1 | 0 | 2 | 92 | 0 | / | /
CCC(=O)Nc1ccccc1C(=O)C(=O)Nc1ccccc1 | 0 | 5 | 106 | 40 | -2 | 97
Cc1cc2cc(CNC(=O)c3ccc(Br)o3)ccc2n1C | 0 | 4 | 98 | 73* | 8 | 80
Cc1ccc(-c2cnc3ccccc3n2)cc1C | 0 | 9 | 107 | 0 | 2 | 101
C=CCN1C(=O)/C(=C/c2ccc(-c3ccc(F)cc3)o2)SC1=S | 0 | -2 | 98 | 43* | 29 | 103
CCn1c(=S)sc2c(=O)n(-c3ccccc3)c(SC)nc21 | 0 | 0 | 72 | 1 | / | /
CC(C)C(=O)O/N=C(\N)c1ccc(Oc2ccc(Cl)cc2)c([N+](=O)[O-])c1 | 0 | 0 | 103 | 3 | / | /
O=C(NC1CCCCC1)c1c2c(nc3ccccc13)CCC2 | 0 | -1 | 97 | 2 | / | / | GRK2 CP2=-1;FAM quench CP2=100
Cc1ccc(S(=O)(=O)N2C(=O)CCC2C(=O)O/N=C(\N)c2ccc([N+](=O)[O-])cc2)cc1 (configuration not stated) | 0 | -8 | 100 | 7 | / | /
COc1cccc(OC)c1C(=O)OCC(=O)NCC(C)C | 0 | 2 | 105 | 96* | -3 | 95
C/C(=N\O)c1ccc2c3ccccc3n(C)c2c1 | 0 | -16 | 103 | 0 | / | /
CCc1ccccc1NS(=O)(=O)c1ccc2[nH]cc(C(=O)NC3CCCC3)c(=O)c2c1 | 0 | -12 | 96 | 6 | / | /
Cc1cnnn1-c1ccc(C(=O)CCl)cc1 | 0 | 11 | 113 | 56* | -52 | 98
CC(Sc1nnc(-c2ccncc2)n1C)C(=O)NCC1CCCO1 (configuration not stated) | 0 | 4 | 109 | 1 | / | /
SMILES | Efflux pump mplx | ATG4B inh | CR mimetic SO | GRK2 aptamer HTS | GRK2 inh confirm | Aptamer quench SP | others
CCCNS(=O)(=O)c1ccc(CCC(=O)N2CCOCC2)cc1 | 0 | -14 | 99 | 61* | -13 | 96
Cc1ccc(S(=O)(=O)Cc2ccc(C(=O)O)o2)cc1 | 0 | 5 | 94 | 67* | 64* | 95 | Aptamer quench=2.1
COc1ccc(N(C)S(=O)(=O)c2ccc(Cl)c(C(=O)NNC(=O)c3ccccc3O)c2)cc1 | / | 5 | / | / | / | /
O=C(O)C1CCCCC1C(=O)Nc1cccc(Br)c1 (configuration not stated) | 0 | 0 | 98 | 86* | 93* | 92 | Aptamer quench=0.2
Cc1ccc(-c2cc(NC(=O)CCl)n(-c3ccccc3)n2)cc1 | 0 | -8 | 98 | 0 | / | /
COc1cccc(OC)c1C(=O)n1nc(C)cc1C | 0 | -3 | 99 | 15 | -2 | 102
CC(C)Cn1c(N)c(C(=O)NCCN2CCOCC2)c2nc3ccccc3nc21 | 0 | -11 | 94 | 3 | / | /
CCCc1nc(SCC(=O)NC2CC2)c2c(C)c(C)sc2n1 | 0 | 3 | 93 | 0 | / | /
NC(=S)NN=C(c1ccc(Br)cc1)C1CC1 | / | -2 | / | / | / | /
O=C(O)c1cccc(-c2ccc3c(c2)OCO3)c1 | 0 | 4 | 102 | 0 | / | /
Cc1ccc[n+](CC(=O)c2ccc(Br)cc2)c1 | 0 | -5 | 103 | 75* | -1 | 94
O=C(Nc1ccc(F)cc1)N1CCN(c2ncccn2)CC1 | 0 | 1 | 99 | 94* | -2 | 98
Cc1c(C(=O)O)cccc1-n1c(C)cc(/C=N/NC(=O)c2cc3ccccc3o2)c1C | 0 | 2 | 77 | 50* | 3 | 136
CN(CC(=O)NCCc1ccc(S(N)(=O)=O)cc1)S(=O)(=O)/C=C/c1ccccc1 | 0 | -4 | 96 | 3 | / | /
Cc1ccc(C(=O)Nc2cccc(-c3ccc(N4CCOCC4)nn3)c2)cc1C | 0 | -12 | 82 | 0 | 0 | 96
CCOc1cccc(/C(O)=C2/C(=O)C(=O)N(CCOC)C2c2ccco2)c1 (configuration not stated) | 0 | 0 | 110 | 47* | 10 | 111
COc1cccc(/C=N/n2nnnc2N)c1OCC#N | 0 | -10 | 111 | 2 | / | /
COc1cccc(NC(=O)C(c2ccccc2)N2CCN(c3ccccn3)CC2)c1 (configuration not stated) | 0 | 7 | 106 | 2 | / | /
COc1ccc(/C=C2\SC(=S)N(N3C(=O)CCC3=O)C2=O)cc1O | 0 | -12 | 106 | 1 | 12 | 60
O=c1c2c(nc3nc(NCc4cccc(Cl)c4)[nH]n13)CCC2 | 0 | -4 | 104 | 1 | / | /
